Screening results deposited in PubChem BioAssay by National Center for Advancing Translational Sciences (NCATS).
HT1080 IDH1KD tx – qHTS for induction of synthetic lethality in tumor cells producing 2HG: qHTS for the HT-1080-IDH1KD cell line. actives 2% (n = 360,000). AID 686971, 2013. Potency, µM (top dose mostly 46.1 µM), inactives show at the top dose activity, negative = toxicity, usual class: cytotoxic. HT-1080 IDH1 knockdown viability, ATP luminescence, 48 h;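 further: potency means the concentration at half of the fitted maximal effect; 0% = DMSO wells and -100% = cell-free medium wells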
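IDH1KD HT-1080 cells, 750/well, RPMI + 5% FBS; compound pinned after 2 h settling; 48 h, 37 °C; CellTiter-Glo luminescence; % activity normalised to DMSO and no-cell wells; curves fitted, classed by r2 and efficacy.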
HT1080NT lethal – qHTS for induction of synthetic lethality in tumor cells producing 2HG: qHTS for the HT-1080-NT fibrosarcoma cell line | HT-1080-NT fibrosarcoma viability, CellTiter-Glo ATP luminescence, 48 h | actives 1.6% (n = 360,000) | Potency, µM (doses to about 46.1 µM), for inactives: at the top dose activity, negative = less viability, usual class: cytotoxic | AID 686970, 2013;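 further: NT is the 2HG producing partner of a matched IDH1 knockdown line; potency means the concentration at half of the fitted maximal effect; 0% = DMSO-treated cells and -100% = media-only wells without cells; nearly all actives have a fitted effect of over 55% in size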
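Luminescent CellTiter-Glo readout after 48 hours of compound exposure at 37 degrees C defined viability of HT-1080-NT cells. Activity was normalized to DMSO wells and cell-free media wells; concentration-response curves were fitted and assigned curve classes.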
IL1B secr inh – qHTS for Inhibitors of Inflammasome Signaling: IL-1-beta AlphaLISA Primary Screen. actives 4.7% (n = 360,000). AID 743279, 2014. THP-1 LPS/ATP IL-1B secretion, AlphaLISA, 16 h; stronger effect = lower value. activity change, % at 57.5 µM; in the data active means activity change below about -50%; inconclusive means mostly about -30% to -49%
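Secreted IL-1B measured by AlphaLISA bead assay after 16 h compound exposure of THP-1 cells; compounds (final up to 57.5 uM) added 1 h before LPS (250 ng/mL) and ATP (1.25 mM) stimulation; lower signal means less secretion.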
TDP1 cell CPT – qHTS for Inhibitors of human tyrosyl-DNA phosphodiesterase 1 (TDP1): qHTS in cells in presence of CPT; actives 12% (n = 420,000); AID 686979, 2013; Potency, µM (highest dose often 46.2 µM), for the others: at the highest dose activity change, negative = growth inhibition, usual class: inhibitors; chicken DT40 Tdp1-/-;hTDP1 cells + 20 nM CPT, ATP luminescence, 48 h; further: potency means the concentration at half of the fitted maximal effect; nearly all actives have a fitted effect of over 55% in size
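Chicken DT40 Tdp1-/- cells complemented with human TDP1, 400 cells/well, exposed to compounds plus 20 nM camptothecin for at least 48 h at 37 C; viability read as ATP content by CellTiter-Glo luminescence.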
ELG1 DNA repair – qHTS screen for small molecules that inhibit ELG1-dependent DNA repair in human embryonic kidney (HEK293T) cells expressing luciferase-tagged ELG1; HEK293T ELG1-luciferase reporter, luminescence, 16 h; DNA damage induced by 5-fluorouridine; Potency, µM (series often up to 46.1 µM), for the others: top-dose activity change, negative = inhibition, most hits filed as inhibitors; actives 2.3% (n = 330,000); AID 504467, 2011; further: potency means the concentration at half of the fitted maximal effect; nearly all actives have a fitted effect of over 55% in size
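5-Fluorouridine DNA damage + compound/DMSO, 2,000 cells/well, 16 h, 37 °C/5% CO2. ONE-Glo, 30 min RT, luminescence. Readout = decrease in reporter signal.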
DT40 TDP1 no CPT – qHTS for Inhibitors of human tyrosyl-DNA phosphodiesterase 1 (TDP1): qHTS in cells in absence of CPT | DT40 Tdp1-/- hTDP1 cells, no CPT, ATP luminescence, 48 h | Potency, µM (titrated, usually from 46.2 µM), without a hit: top-dose activity change, negative = growth inhibition, hits mostly inhibitors | actives 15% (n = 420,000) | AID 686978, 2013; further: potency means the concentration at half of the fitted maximal effect; nearly all actives have a fitted effect of over 55% in size
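Luminescent ATP content (CellTiter-Glo) served as the growth readout. Knockout chicken DT40 cells expressing human TDP1 were exposed to compounds without camptothecin for a minimum 48 hr at 37 °C.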
Starred values were filed as active, the others as inactive; ? = inconclusive; . = not tested or not shown; [ ] = another dose, or the depositor's remark. A selection: hits, their analogues and other compounds. The true share with any hit is near 19%. Unless noted, the call rests on the fitted dose curve; in most records, active means well fitted curve in the direction sought with a large enough effect; inconclusive means small, poorly fitted or top-dose-only effect, or another doubt; inactive means no such curve, though single readings can be large; an effect the other way counts as inactive or inconclusive. Unless noted, on the % scale 0 is the no-effect control and ±100 the full control effect.

SMILES	HT1080 IDH1KD tx	HT1080NT lethal	IL1B secr inh	TDP1 cell CPT	ELG1 DNA repair	DT40 TDP1 no CPT
Cc1cc(O)c2c(c1)C(=O)[C@@]13Oc4c5c(c(O)c6c(O)cc(C)cc46)C(=O)C[C@H](O)[C@H]5[C@@H]1[C@@H](O)CC(=O)C3=C2O	?	?	-5.5	14.6µM*	.	?
Cn1c(N)c(C(=O)COC(=O)C2Cc3ccccc3CN2S(C)(=O)=O)c(=O)n(C)c1=O (stereo unspecified)	-1.7%	-11.4%	48.2	?	.	?
Cc1ccc(-c2cc(NC=O)c3ncc(-c4cnn(C)c4)n3c2)cc1	?	?	-50.9*	4.11µM*	.	3.66µM*
CN(C)C(=O)C#Cc1ccccc1	24.9%	15.9%	-9.8	1.7%	17.0%	-18.4%
Cn1c(C(=O)N2CCCC(C(=O)NCCc3ccccc3)C2)cc2sccc21 (stereo unspecified)	?	?	15.0	5.8µM*	?	5.8µM*
Cc1cccc(C(O)c2ncc(-c3ccccc3F)[nH]2)c1C (stereo unspecified)	-6.8%	6.3%	28.4	-20.5%	.	?
CC(C)Oc1ccc(C(=O)NC2(C(F)(F)F)NC(=O)N(CCCc3ccccc3)C2=O)cc1 (stereo unspecified)	?	-2.0%	-63.9*	?	-16.6%	?
COc1ccccc1Nc1nc(NCCO)c2ccccc2n1	.	.	.	.	0.0%	.
COc1cccc(CNC(=O)CCc2nc3cc(S(=O)(=O)N4CCOCC4)ccc3n2C)c1	-0.9%	3.1%	-10.6	-25.2%	?	-23.3%
C=CCn1c(C)cc(C(=O)COc2nncc3ccccc23)c1C	-1.9%	-6.0%	-4.4	8.2µM*	?	7.31µM*
COc1ccc2nc(NC(=O)CCc3ccc(OC)c(OC)c3)sc2c1	-13.7%	0.0%	-10.2	-18.6%	-4.8%	?
O=C(Cn1c(SCCOc2ccccc2)nc2ccccc21)N1CCOCC1	.	.	.	-1.1%	.	-16.2%
CCc1cc2c3c(c1)C1(C(=O)N3C(C)(C)C=C2C)C(C#N)=C(N)Oc2[nH]c(=O)[nH]c(=O)c21 (stereo unspecified)	16.4µM*	23.1µM*	25.0	3.26µM*	?	3.26µM*
CC1(C)N=C(N)NC(=NCCCOc2ccc([N+](=O)[O-])cc2)N1	0.0%	3.3%	11.8	-26.2%	.	-7.1%
CCOc1ccccc1NC(=O)c1ccc2c(Cl)c3c(nc2c1)CCC3	.	.	.	-4.4%	.	-19.3%
COc1ccc(C2CC2/C(=N/O)c2ccccc2)cc1 (stereo unspecified)	-11.8%	8.9%	?	23.1µM*	?	18.4µM*
Cc1cc(NC2CCCCC2)nc2ccccc12	-4.8%	-1.9%	-91.5*	?	-13.9%	16.4µM*
COC(=O)c1ccc(CNC(=O)CNC(=O)c2sc3ccccc3c2Cl)cc1	5.7%	0.2%	3.0	-13.5%	-2.7%	-16.2%
O=c1[nH]c2ccc(Cl)cc2c(-c2ccccc2)c1N1CCN(CCO)CC1	?	11.2µM*	-19.1	?	0.6%	?
C=CCn1c(C)cc(C(=O)COc2ccc(C)nc2[N+](=O)[O-])c1C	?	?	11.8	?	?	20.6µM*
OC(CSc1ccccc1)CN1CCN(c2cccc(Cl)c2)CC1 (stereo unspecified)	2.3%	-18.1%	-17.1	?	.	20.6µM*
CC(Sc1nnc(NC2CCCCC2)s1)C(=O)Nc1ccc2c(c1)C(=O)c1ccccc1C2=O (stereo unspecified)	-8.1%	-14.4%	-3.2	?	?	20.6µM*
COc1cccc(OCc2cc(C(=O)NCCc3cccc(C)n3)no2)c1	-16.6%	-0.6%	8.6	-6.9%	-3.0%	-24.9%
COc1cc(C2C(c3ccccc3)C(c3cc(OC)cc(=O)o3)C2c2ccccc2)oc(=O)c1 (stereo unspecified)	-9.1%	-1.7%	?	?	.	?
COc1ccc(-c2nc3scc(CCNC(=O)c4cc(OC)cc(OC)c4)n3n2)cc1	.	.	.	?	.	20.6µM*
SMILES	HT1080 IDH1KD tx	HT1080NT lethal	IL1B secr inh	TDP1 cell CPT	ELG1 DNA repair	DT40 TDP1 no CPT
CCOc1ccc(S(=O)(=O)Nc2ccc(F)cc2)c(C)c1C	10µM*	5.8%[9.24 µM]	12.2	25.9µM*	?	20.6µM*
COc1cc(NC(=O)Cn2cnc3sc(C)c(S(=O)(=O)N4CCC(C)CC4)c3c2=O)cc(OC)c1OC	.	.	.	-14.7%	.	0.4%
COc1ccc(C2=Nc3ccccc3OC2)cc1	-14.7%	-7.1%	25.1	25.9µM*	?	14.6µM*
O=C1c2ccccc2C(Nc2ccc(F)c(Cl)c2)N1c1ccccn1 (stereo unspecified)	-18.2%	-0.2%	-12.9	16.4µM*	2.3%	?
Cc1ccc(NC(=O)CN2CCN(C3CCCCC3)C(=O)C2=O)cc1C	.	.	.	?	.	-7.1%
CCOc1cccc(N(C(=O)CCC(=O)Nc2cc(C)on2)C(C(=O)NC(C)(C)C)c2ccc(OC)cc2)c1 (stereo unspecified)	-26.3%	-4.6%	10.1	29.1µM*	0.1%	?
C[C@H]1CN([C@@H](C)CO)C(=O)CCCn2nncc2CO[C@H]1CN(C)C(=O)NC1CCCCC1	9.5%	10.6%	24.7	-11.3%	.	1.1%
Cc1nn(Cc2ccc(Cl)cc2)c(C)c1NC(=O)c1cc(-c2ccc3c(c2)OCO3)on1	.	.	-23.8	23.1µM*	18.4µM*	14.6µM*
CCCCN(CC)C(=O)CCn1c(=O)c2cccn2c2cccnc21	.	.	.	?	.	18.4µM*
CCN(CC)S(=O)(=O)c1ccc(Cl)c(NC(=O)COC(=O)c2nc3nc(C)cc(C)n3n2)c1	4.3%	4.3%	15.1	3.4%	15.8%	2.1%
Cc1cccc(CN2C(=O)CCSc3ccc(Cl)cc32)c1	-9.9%	-12.5%	30.6	?	-2.7%	10.3µM*
C[C@@H]1CCCCO[C@H](CN(C)Cc2ccc(C(F)(F)F)cc2)[C@H](C)CN([C@@H](C)CO)C(=O)c2cc(NC(=O)Cc3ccccc3)ccc2O1	18.4µM*	16.4µM*	-13.7	11.6µM*	.	14.6µM*
